Consider 37 compounds from PubChem BioAssay (EPA / NIEHS).

Activity calls are given as the source filed them. Rule for the calls: active = hit-call score of the fitted dose curve at least 0.9, where 1 is the maximum; inactive = score below 0.9.

Hepatocyte nuclear factor 3-beta (Homo sapiens), sequence (Q9Y261 whole entry, looked up): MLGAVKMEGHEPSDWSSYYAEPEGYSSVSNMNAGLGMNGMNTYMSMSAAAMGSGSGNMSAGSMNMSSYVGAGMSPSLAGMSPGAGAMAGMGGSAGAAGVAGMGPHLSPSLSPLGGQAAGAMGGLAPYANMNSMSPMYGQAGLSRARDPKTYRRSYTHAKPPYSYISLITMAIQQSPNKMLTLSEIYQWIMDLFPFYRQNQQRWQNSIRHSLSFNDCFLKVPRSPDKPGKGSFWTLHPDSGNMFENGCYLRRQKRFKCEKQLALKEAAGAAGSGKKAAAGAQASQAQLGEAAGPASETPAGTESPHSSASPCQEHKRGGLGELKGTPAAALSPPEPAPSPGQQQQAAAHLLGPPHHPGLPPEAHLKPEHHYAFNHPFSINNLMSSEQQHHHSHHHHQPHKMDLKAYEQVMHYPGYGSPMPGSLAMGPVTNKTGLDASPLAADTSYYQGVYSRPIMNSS

One experiment concerns the target Hepatocyte nuclear factor 3-beta (Homo sapiens) (UniProt Q9Y261). The experiment in a line: ATG_FoxA2_CIS: Attagene CIS-FACTORIAL HepG2 Assay for human Forkhead box A2 (FOXA2) (AID 2282942). The conditions noted are these: HepG2 cis-reporter transcription factor activity, 24 h; actives raise or lower the signal. The method, boiled down:
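Reporter transcript induction is measured by fluorescence after capillary electrophoresis of RT-PCR products from HepG2 cells exposed 24 h. Cis-regulated reporter units report endogenous factor activity; curves fitted both directions against DMSO.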
`O=C(O)c1cccc(C(=O)O)n1`: the compound was called inactive.
As to `O=P(O)(O)CCC(F)(F)C(F)(F)C(F)(F)C(F)(F)C(F)(F)C(F)(F)F`, the compound was classed as inactive.
On the same count and under the same terms, as for `O=C(OC(=O)C(F)(F)C(F)(F)F)C(F)(F)C(F)(F)F`, the entry is “inactive”; as for `Cc1cccc2c1ccc1ccccc12`, “inactive”.
The same measure, in the same setting: as for `CCCCC(CC)C(=O)OCCOCCOCCOCCOC(=O)C(CC)CCCC` (stereo not given), the entry is “inactive”.
Still for that read-out and setting: as for `O=C(O)CCC(F)(F)C(F)(F)C(F)(F)C(F)(F)C(F)(F)C(F)(F)F`, the entry is “inactive”; as for `CCCCCCCCCCCCOC(=O)c1cc(O)c(O)c(O)c1`, “inactive”.
For the compound `O=C(O)CN(CCCN(CC(=O)O)CC(=O)O)CC(=O)O`, the result was inactive.
Still for that read-out and setting: as for `Cc1ccccc1C(OCCN(C)C)c1ccccc1` (stereo not given), the entry is “inactive”.
Still for that read-out and setting: the entry for `c1ccc(CNc2ncnc3c2ncn3C2CCCCO2)cc1` (stereo not given) is “inactive”.
Consider `C=CC(=C)CC/C=C(\C)CCC=C(C)C`, for which the outcome was inactive.
Regarding `Clc1ccc(Nc2nnc(Cc3ccncc3)c3ccccc23)cc1`, the outcome was inactive.
Still for that read-out and setting: as for `CCOC(=O)CN[C@@H](C(=O)N1CC[C@H]1C(=O)NCc1ccc(/C(N)=N/O)cc1)C1CCCCC1`, the entry is “inactive”; as for `CC1CNCC(C)O1` (stereo not given), “inactive”.
On to `Cc1cc(Cc2cc(C)cc(C(C)(C)C)c2O)c(O)c(C(C)(C)C)c1`, for which the AC50 was 128 µM (active).
Regarding `CC=O`, the call was inactive.
On to `Nc1cc(Cl)c(-c2cc(Cl)c(N)cc2Cl)cc1Cl`, for which the compound was classed as inactive.
For `Oc1cccc2c(O)cccc12`, the AC50 is 0.0859 µM (active).
For `CC1CCC(C(=O)O)CC1` (stereo not given), the compound was called inactive.
On the same count and under the same terms, as for `CC1=CC(=O)c2ccccc2C1=O`, the entry is “inactive”.
On to `CCCCCCCCCCCCCC[n+]1ccccc1`, for which the AC50 was 18.2 µM (active).
As for `CCCCCCCCC1CCC(=O)O1` (stereo not given), the outcome was inactive.
The same measure, in the same setting: the entry for `FC(F)(F)C1(F)C(F)(F)C(F)(F)C(F)(F)C1(F)F` is “inactive”; for `Oc1c(Cl)cc(Cl)cc1Sc1cc(Cl)cc(Cl)c1O` it is “inactive”; for `NNc1nc(-c2ccc([N+](=O)[O-])cc2)cs1` it is “inactive”.
As to `Nc1ccc(O)c(C(=O)O)c1`, the compound was called inactive.
Same read-out and setting: as for `Cn1sccc1=O`, the entry is “inactive”.
Still for that read-out and setting: as for `O=C1OC(=O)C(F)(F)C1(F)F`, the entry is “inactive”.
Still for that read-out and setting: as for `FC(F)(F)C1(F)C(F)(F)C(F)(F)C(F)(F)C(F)(C(F)(F)F)C1(F)F` (stereo not given), the entry is “inactive”; as for `CCCCCCOC(=O)c1ccc(O)cc1`, “inactive”.

Tested on in a further experiment: not listed separately
The experiment in a line: ATG_FoxO_CIS: Attagene CIS-FACTORIAL HepG2 Assay for human Forkhead box O (FoxO) (AID 2282943). The following applies: HepG2 Attagene cis-reporter, FoxO element, mRNA; actives raise or lower the signal. A digest of the protocol: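 HepG2 cells transiently transfected with cis-promoter-driven multiple reporter transcription units; 24 h after chemical dosing, reporter mRNA quantified by RT-PCR, fluorescent primer extension, HpaI digestion and capillary electrophoresis. Bidirectional fitting versus DMSO baseline.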
On to `O=C(O)c1cccc(C(=O)O)n1`, for which the compound was called inactive.
Same read-out and setting: as for `O=P(O)(O)CCC(F)(F)C(F)(F)C(F)(F)C(F)(F)C(F)(F)C(F)(F)F`, the entry is “inactive”; as for `CN(Cc1cnc2nc(N)nc(N)c2n1)c1ccc(C(=O)N[C@@H](CCC(=O)O)C(=O)O)cc1`, “inactive”.
The same measure, in the same setting: as for `Cc1cccc2c1ccc1ccccc12`, the entry is “inactive”.
Same read-out and setting: the entry for `CCCCCCCCCCCCOC(=O)c1cc(O)c(O)c(O)c1` is “inactive”; for `CC(C)(C)c1ccc(CCC=O)cc1` it is “inactive”; for `O=C(O)CN(CCCN(CC(=O)O)CC(=O)O)CC(=O)O` it is “inactive”.
Turning to `Cc1ccccc1C(OCCN(C)C)c1ccccc1` (stereo not given), the compound was called inactive.
`CC(C)(C)C1CCCCC1O` (stereo not given): the compound was called inactive.
Still for that read-out and setting: as for `C=CC(=C)CC/C=C(\C)CCC=C(C)C`, the entry is “inactive”.
On the same count and under the same terms, the entry for `Clc1ccc(Nc2nnc(Cc3ccncc3)c3ccccc23)cc1` is “inactive”.
On the same count and under the same terms, as for `CCOC(=O)CN[C@@H](C(=O)N1CC[C@H]1C(=O)NCc1ccc(/C(N)=N/O)cc1)C1CCCCC1`, the entry is “inactive”.
Take `CC1CNCC(C)O1` (stereo not given): the compound was called inactive.
Regarding `Cc1cc(Cc2cc(C)cc(C(C)(C)C)c2O)c(O)c(C(C)(C)C)c1`, the half-maximal activity concentration (AC50) is 51.4 µM (active).
Regarding `CCC(=O)C=Cc1ccc(OC)cc1`, the result was inactive.
On to `CCCCCCCCCCCCCCCCCC[N+](C)(C)Cc1ccccc1`, for which the result was inactive.
On to `Nc1cc(Cl)c(-c2cc(Cl)c(N)cc2Cl)cc1Cl`, for which the compound was called inactive.
Still for that read-out and setting: the entry for `Oc1cccc2c(O)cccc12` is “inactive”; for `CC1CCC(C(=O)O)CC1` (stereo not given) it is “inactive”; for `CC1=CC(=O)c2ccccc2C1=O` it is “inactive”.
The same measure, in the same setting: as for `CCCCCCCCCCCCCC[n+]1ccccc1`, the entry is “inactive”.
Same read-out and setting: as for `CCCCCCCCC1CCC(=O)O1` (stereo not given), the entry is “inactive”; as for `C=CCOCC(CO)(CO)CO`, “inactive”.
As to `FC(F)(F)C1(F)C(F)(F)C(F)(F)C(F)(F)C1(F)F`, the compound was classed as inactive.
The same measure, in the same setting: the entry for `NNc1nc(-c2ccc([N+](=O)[O-])cc2)cs1` is “inactive”.
Take `O=CC(F)(F)C(F)(F)C(F)(F)C(F)F`: the outcome was inactive.
`FC(F)(F)C1(F)C(F)(F)C(F)(F)C(F)(F)C(F)(C(F)(F)F)C1(F)F` (stereo not given): the call was inactive.
Still for that read-out and setting: the entry for `CCCCCCOC(=O)c1ccc(O)cc1` is “inactive”.

Tested on in a further experiment: not listed separately
The experiment in a line: ATG_GATA_CIS: Attagene CIS-FACTORIAL HepG2 Assay for human GATA Binding Protein (AID 2282944). The conditions noted are these: HepG2 GATA cis-element reporter, Attagene multiplex mRNA; actives raise or lower the signal. A digest of the protocol:
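Read-out: fluorescent reporter mRNA fragments resolved by capillary electrophoresis after RT-PCR. Human liver HepG2 cells carried transiently transfected cis-regulated reporter constructs; chemicals incubated 24 h; gain or loss of signal fitted relative to DMSO.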
In the case of `O=C(O)c1cccc(C(=O)O)n1`, the result was inactive.
The same measure, in the same setting: the entry for `O=P(O)(O)CCC(F)(F)C(F)(F)C(F)(F)C(F)(F)C(F)(F)C(F)(F)F` is “inactive”; for `CN(Cc1cnc2nc(N)nc(N)c2n1)c1ccc(C(=O)N[C@@H](CCC(=O)O)C(=O)O)cc1` it is “inactive”; for `O=C(OC(=O)C(F)(F)C(F)(F)F)C(F)(F)C(F)(F)F` it is “inactive”.
On the same count and under the same terms, as for `Cc1cccc2c1ccc1ccccc12`, the entry is “inactive”; as for `CCCCC(CC)C(=O)OCCOCCOCCOCCOC(=O)C(CC)CCCC` (stereo not given), “inactive”.
Turning to `O=C(O)CCC(F)(F)C(F)(F)C(F)(F)C(F)(F)C(F)(F)C(F)(F)F`, the compound was called inactive.
The same measure, in the same setting: the entry for `CCCCCCCCCCCCOC(=O)c1cc(O)c(O)c(O)c1` is “inactive”.
On to `CC(C)(C)c1ccc(CCC=O)cc1`, for which the result was inactive.
Still for that read-out and setting: the entry for `O=C(O)CN(CCCN(CC(=O)O)CC(=O)O)CC(=O)O` is “inactive”.
Still for that read-out and setting: as for `Cc1ccccc1C(OCCN(C)C)c1ccccc1` (stereo not given), the entry is “inactive”.
Same read-out and setting: the entry for `CC(C)(C)C1CCCCC1O` (stereo not given) is “inactive”; for `c1ccc(CNc2ncnc3c2ncn3C2CCCCO2)cc1` (stereo not given) it is “inactive”; for `C=CC(=C)CC/C=C(\C)CCC=C(C)C` it is “inactive”.
With `Clc1ccc(Nc2nnc(Cc3ccncc3)c3ccccc23)cc1`, the call was inactive.
Still for that read-out and setting: as for `CCOC(=O)CN[C@@H](C(=O)N1CC[C@H]1C(=O)NCc1ccc(/C(N)=N/O)cc1)C1CCCCC1`, the entry is “inactive”.
The same measure, in the same setting: the entry for `CC1CNCC(C)O1` (stereo not given) is “inactive”; for `Cc1cc(Cc2cc(C)cc(C(C)(C)C)c2O)c(O)c(C(C)(C)C)c1` it is “inactive”; for `CCC(=O)C=Cc1ccc(OC)cc1` it is “inactive”.
On the same count and under the same terms, the entry for `CC=O` is “inactive”.
Regarding `CCCCCCCCCCCCCCCCCC[N+](C)(C)Cc1ccccc1`, the compound was classed as inactive.
Still for that read-out and setting: as for `Nc1cc(Cl)c(-c2cc(Cl)c(N)cc2Cl)cc1Cl`, the entry is “inactive”.
On the same count and under the same terms, the entry for `Oc1cccc2c(O)cccc12` is “inactive”; for `CC1CCC(C(=O)O)CC1` (stereo not given) it is “inactive”.
On the same count and under the same terms, the entry for `CC1=CC(=O)c2ccccc2C1=O` is “inactive”; for `CCCCCCCCCCCCCC[n+]1ccccc1` it is “inactive”.
Regarding `CCCCCCCCC1CCC(=O)O1` (stereo not given), the compound was called inactive.
The same measure, in the same setting: as for `C=CCOCC(CO)(CO)CO`, the entry is “inactive”; as for `FC(F)(F)C1(F)C(F)(F)C(F)(F)C(F)(F)C1(F)F`, “inactive”; as for `Oc1c(Cl)cc(Cl)cc1Sc1cc(Cl)cc(Cl)c1O`, “inactive”.
The same measure, in the same setting: as for `NNc1nc(-c2ccc([N+](=O)[O-])cc2)cs1`, the entry is “inactive”; as for `O=CC(F)(F)C(F)(F)C(F)(F)C(F)F`, “inactive”.
The same measure, in the same setting: the entry for `Nc1ccc(O)c(C(=O)O)c1` is “inactive”.
Turning to `Cn1sccc1=O`, the result was inactive.
Same read-out and setting: the entry for `O=C1OC(=O)C(F)(F)C1(F)F` is “inactive”.
Still for that read-out and setting: the entry for `FC(F)(F)C1(F)C(F)(F)C(F)(F)C(F)(F)C(F)(C(F)(F)F)C1(F)F` (stereo not given) is “inactive”.
`CCCCCCOC(=O)c1ccc(O)cc1`: the compound was classed as inactive.
